Assay outcomes: PubChem BioAssay, National Center for Advancing Translational Sciences (NCATS)
HT1080NT lethal: qHTS for induction of synthetic lethality in tumor cells producing 2HG: qHTS for the HT-1080-NT fibrosarcoma cell line. HT-1080-NT fibrosarcoma viability, CellTiter-Glo ATP luminescence, 48 h. Potency, µM (series often up to 46.1 µM), for inactives: at the highest dose activity, negative = less viability, hits mostly cytotoxic. hit rate 1.6% among 360,000. AID 686970, 2013;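 also: NT is the 2HG producing partner of a matched IDH1 knockdown line; potency is read from the fitted curve at half-maximal effect; 0% = DMSO-treated cells and -100% = media-only wells without cells; nearly all actives have a fitted effect of over 55% in size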
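Luminescent CellTiter-Glo readout after 48 hours of compound exposure at 37 degrees C defined viability of HT-1080-NT cells. Activity was normalized to DMSO wells and cell-free media wells; concentration-response curves were fitted and assigned curve classes.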
DT40 TDP1 CPT: qHTS for Inhibitors of human tyrosyl-DNA phosphodiesterase 1 (TDP1): qHTS in cells in presence of CPT | chicken DT40 Tdp1-/-;hTDP1 cells + 20 nM CPT, ATP luminescence, 48 h | Potency, µM (series often up to 46.2 µM), for inactives: at the highest dose activity change, negative = growth inhibition, actives largely listed as inhibitors | hit rate 12% among 420,000 | AID 686979, 2013; also: potency is read from the fitted curve at half-maximal effect; nearly all actives have a fitted effect of over 55% in size
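Chicken DT40 Tdp1-/- cells stably complemented with human TDP1 were seeded at 400 cells/well in medium containing 20 nM camptothecin, exposed to pin-transferred compounds, and grown at 37 °C for at least 48 hr. Viability was read as ATP luminescence.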
IL-1B inflam inh: qHTS for Inhibitors of Inflammasome Signaling: IL-1-beta AlphaLISA Primary Screen; THP-1 LPS/ATP IL-1B secretion, AlphaLISA, 16 h; active compounds read low; activity change, % at 57.5 µM; hit rate 4.7% among 360,000; in the data active = activity change below about -50%; inconclusive = mostly about -30% to -49%
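Secreted IL-1B measured by AlphaLISA bead assay after 16 h compound exposure of THP-1 cells; compounds (final up to 57.5 uM) added 1 h before LPS (250 ng/mL) and ATP (1.25 mM) stimulation; lower signal means less secretion.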
TDP1 cell noCPT: qHTS for Inhibitors of human tyrosyl-DNA phosphodiesterase 1 (TDP1): qHTS in cells in absence of CPT; Potency, µM (doses to about 46.2 µM), for inactives: at the highest dose activity change, negative = growth inhibition, most hits filed as inhibitors; hit rate 15% among 420,000; DT40 Tdp1-/- hTDP1 cells, no CPT, ATP luminescence, 48 h; also: potency is read from the fitted curve at half-maximal effect; nearly all actives have a fitted effect of over 55% in size
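Chicken DT40 Tdp1-/- cells stably complemented with human TDP1 were seeded at 400 cells/well with DMSO in place of 20 nM camptothecin. After compound pinning, cells grew at least 48 hr at 37 °C; viability read by CellTiter-Glo luminescence.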
HT1080 IDH1KD tx: qHTS for induction of synthetic lethality in tumor cells producing 2HG: qHTS for the HT-1080-IDH1KD cell line; AID 686971, 2013; HT-1080 IDH1 knockdown viability, ATP luminescence, 48 h; hit rate 2% among 360,000; Potency, µM (titrated, usually from 46.1 µM), for inactives: top-dose activity, negative = toxicity, hits mostly cytotoxic;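 also: potency is read from the fitted curve at half-maximal effect; 0% = DMSO wells and -100% = cell-free medium wells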
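IDH1KD HT-1080 cells, 750/well, RPMI + 5% FBS; compound pinned after 2 h settling; 48 h, 37 °C; CellTiter-Glo luminescence; % activity normalised to DMSO and no-cell wells; curves fitted, classed by r2 and efficacy.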
ELG1 DNA repair: qHTS screen for small molecules that inhibit ELG1-dependent DNA repair in human embryonic kidney (HEK293T) cells expressing luciferase-tagged ELG1; HEK293T ELG1-luciferase reporter, luminescence, 16 h; DNA damage induced by 5-fluorouridine; Potency, µM (titrated, usually from 46.1 µM), for inactives: top-dose activity change, negative = inhibition, hits mostly inhibitors; hit rate 2.3% among 330,000; AID 504467, 2011; also: potency is read from the fitted curve at half-maximal effect; nearly all actives have a fitted effect of over 55% in size
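In this reporter screen, reduction of luminescence relative to DMSO vehicle indicated activity. Compounds and 5-fluorouridine were added together to 2,000 cells per well, incubated for 16 hr at 37 °C, then developed with ONE-Glo.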
* = called active by the depositor; ? = inconclusive; / = no result given; [ ] = dose if it differs, or a comment. In the library only some 19% were active in any assay of this set; here they are far more common. Unless noted, calls follow the shape of the dose curve; as a rule, active = well fitted curve in the direction sought with a large enough effect; inconclusive = small, poorly fitted or top-dose-only effect, or another doubt; inactive = no such curve, though single readings can be large; an effect the other way counts as inactive or inconclusive. Unless noted, % is scaled to controls: 0 for no effect and ±100 for the full control effect.

SMILES	HT1080NT lethal	DT40 TDP1 CPT	IL-1B inflam inh	TDP1 cell noCPT	HT1080 IDH1KD tx	ELG1 DNA repair
O=C(NCc1cccs1)c1ccc2sc([C@@H]3O[C@H](CO)[C@H](O)[C@H](O)[C@H]3O)nc2c1	20%	-18%	41	0%	14%	/
COC(=O)c1scc(-c2ccc(C)cc2)c1S(=O)(=O)Nc1ccc(OC(F)(F)F)cc1	/	-7%	/	-9%	/	/
Cc1ccc(S(=O)(=O)NCCCNS(=O)(=O)c2ccccc2)cc1	-2%	-7%	17	-16%	-1%	-4%
O=C(CN1C(=O)c2ccccc2S1(=O)=O)N1CCN(c2cccc(Cl)c2)CC1	11%	-22%	5	-26%	10%	/
CC(C)NC(=S)NC(=O)c1ccc(-c2ccccc2)cc1	-2%	23µM*	-57*	16µM*	-17%	0%
O=C(NCC1CCCO1)C(c1cccs1)N(C(=O)c1ccc(-c2ccccc2)[nH]1)C1CCCC1 (stereo not drawn)	-27%	-27%	-26	?	?	2%
COC(=O)C1=CN(c2ccc(F)cc2)C=C(C(=O)OC)C1c1ccc(O)cc1	-13%	6%	?	16µM*	?	1%
O=C(NCCN1CCOCC1)c1cnn(-c2nccc(-c3cc4ccccc4o3)n2)c1C1CC1	/	18µM*	/	?	/	/
CC(C)(C)n1nnnc1C(c1ccccc1)N1CCN(c2ncccn2)CC1 (stereo not drawn)	18%	1%	-20	-22%	1%	/
O=C1CCN(c2ccccc2)N1	0%	29µM*	1	-50%	-1%	/
CCc1cccc(CN2CCC(CNC(=O)Nc3ccc(Cl)cc3)CC2)c1	15%	?	6	?	9%	-7%
CCN(CC)C(=O)c1sc(NC(=O)c2cc(-c3ccc(C)s3)nc3ccccc23)c(C(=O)OC)c1C	6%	?	-3	23µM*	3%	?
CC1(C(=O)Nc2ccc3ccccc3c2)CCC(=O)N1CCc1c[nH]c2ccccc12 (stereo not drawn)	?	?	-3	?	?	/
COc1ccc(C(=O)c2ccc(Cl)c([N+](=O)[O-])c2)cc1	?	0.82µM*	-101*	0.73µM*	5.8µM*	-4%
CCCc1cnc2c(c1SCC(=O)Nc1ccccc1F)c(=O)n(C)c(=O)n2C	/	?	/	23µM*	/	/
CC(C)(C)c1ccc(C(=O)N2CCC2(C)C(=O)Nc2cccc(C#N)c2)cc1 (stereo not drawn)	?	16µM*	-1	16µM*	?	/
COC(=O)[C@]12CCCCC=C1N(CCC1=CCCCC1)C(=O)[C@H](CC(=O)NCc1cccc3ccccc13)C2	?	?	-9	?	16µM*	/
CCOc1ccc(NS(=O)(=O)c2cc(Cl)ccc2OC)cc1	-5%	?	28	16µM*	-14%	/
Cc1ccc(CCNC(=O)C2CC(c3cc(C(F)(F)F)cc(C(F)(F)F)c3)=NO2)cc1 (stereo not drawn)	15%	?	0	?	18%	10%
Cc1ccc(NC(=O)CSc2nncn3c2cc2sccc23)cc1F	/	-1%	/	?	/	/
O=C(NCCCN1CCOCC1)c1cc2c(=O)[nH]c3ccccc3c2s1	0%	?	-50*	?	1%	29%
CC1CCN(CC(=O)Nc2ccccc2C(=O)c2ccccc2)CC1	0%	21µM*	21	15µM*	-2%	-11%
Cc1ccc(-c2csc3ncnc(N4CCN(C)CC4)c23)cc1C	-5%	?	-15	12µM*	-5%	?
CN(Cc1ccccc1)C(=O)C1CCN(S(=O)(=O)c2cc([N+](=O)[O-])ccc2Cl)CC1	2%	?	?	23µM*	-5%	5%
CCOc1ccccc1Nc1nc2ccccc2nc1NS(=O)(=O)c1ccc(Cl)cc1	/	?	/	5.2µM*	/	/
SMILES	HT1080NT lethal	DT40 TDP1 CPT	IL-1B inflam inh	TDP1 cell noCPT	HT1080 IDH1KD tx	ELG1 DNA repair
Cc1cccc(C)c1OCC(=O)N1CC2(C)CC1CC(C)(C)C2 (stereo not drawn)	-5%	?	-9	14µM*	-11%	-1%
Cc1ccnn1-c1ccc(C(=O)OCC(=O)Nc2ccc(F)cc2)cc1	0%	-11%	2	-17%	1%	?
COc1ccc(NC(=O)COC(=O)CNS(=O)(=O)/C=C/c2ccccc2)cc1OC	0%	0%	15	?	0%	11%
CCS(=O)(=O)c1ncc(Cl)c(C(=O)Nc2ccc(S(=O)(=O)N(C)c3ccccc3)cc2)n1	2.6µM*	0.73µM*	-103*	0.65µM*	3.7µM*	?
COc1cc(Cn2c(-c3ccc(O)c(OC)c3)nc3ccccc32)ccc1O	0%	0%	-7	?	-17%	?
CCOC(=O)C1=C(CN2CCCCC2)NC(=O)NC1c1cc(C)ccc1C (stereo not drawn)	1%	?	4	?	-9%	-1%
Cc1cc(C)n2c(Nc3cccc(C(F)(F)F)c3)c(-c3ccsc3)nc2n1	/	16µM*	/	16µM*	/	/
CCCCCCCCCCCCCCC(F)C(=O)O (stereo not drawn)	/	4%[4.12 µM]	/	9%[4.12 µM]	/	/
COc1cccc(OCc2cc(C(=O)N(Cc3ccccc3)CC3CC3)no2)c1	-8%	-27%	-26	?	-9%	17%
Cc1c(C=O)c2ccccn2c1C(=O)c1ccccc1	-13%	-25%	2	?	-9%	?
